Where “and” joins values, the source holds several entries; their conditions need not be identical. Equal entries are not always repeated. Results filed as inconclusive are left out. The source holds several records for some structures; these can differ, active in one and inactive in another. Calls of active or inactive are those of the source. How the source made its calls: active means hit-call score of the fitted dose curve at least 0.9, where 1 is the maximum; inconclusive means response in the unintended direction; inactive means score below 0.9.

A short description of this assay: TOX21_p53_BLA_p4_viability: Viability Assessment in the Tox21 HCT-116 p53 Agonism Beta-lactamase Assay, Phase 4 (AID 2283597).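 Further: hits lower the luminescence signal meaning cytotoxicity.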 From the text:
TOX21_p53_BLA_p4 is a cell-based, single-readout assay that uses HCT116, a human intestinal cell line, […] in a 1536-well plate.TOX21_p53_BLA_p4_viability is an assay readout measuring cellular ATP content and detected with CellTiter-Glo Luciferase-coupled ATP quantitation.TOX21_p53_BLA_p4_viability used a type of viability reporter where loss-of-signal activity can be used to understand changes in the cell viability. Furthermore, this assay endpoint can be referred to as a secondary readout, because this assay has produced multiple assay endpoints where this one serves a viability function. To generalize the intended target to other relatable targets, this assay endpoint is annotated to the cell cycle intended target family, where the subfamily is cytotoxicity.
Thawing Method: Place 14 mL of pre-warmed thaw medium into a 15 mL of conical tub. Remove the vial of cells to be thawed from liquid nitrogen and thaw rapidly by placing at 37C in a water bath with gentle agitation for 1-2 minutes. Decontaminate the vial by wiping with 70% ethanol before opening in a biological safety cabinet. Transfer the vial contents drop-wise into 14 mL of thaw medium in a sterile 15-mL conical tub. Centrifuge cells at 900 rpm for 4 minutes and resuspend in thaw medium. Transfer contents to the T75 tissue culture flask containing Thaw Medium and place flask in a humidified 37C/5% CO2 incubator. Switch to growth medium at first passage.Propagation Method: Aspirate medium, rinse once in DPBS, add 0.25% Trypsin/EDTA and swirl to coat the cell evenly. Add an equal volume of Growth Medium to inactivate Trypsin after 2-3 minutes incubation at 37C. Centrifuge cells at 900 rpm for 4 minutes and resuspend in growth medium. Cell should be passage or fed at least twice a week.Assay Protocol: Harvest cells from culture in growth medium and resuspend in assay medium. 2.2 Dispense 4000 cells/5 uL/well into 1536-well black/clear bottom plates using a Multidrop dispenser. After the cells were incubated at 37C for 5 hours, 23 nL of compounds dissolved in DMSO were transferred to the assay plate by a PinTool resulting in a 217-fold dilution. Incubate the plates for 16 hours at 37C, 5% CO2. Add 1 uL of 6X LiveBLAzer FRET B/G (CCF4-AM) Substrate Mixture to each well using a BioRAPTR dispenser and incubate the plates at room temperature for 2 hours. Measure fluorescence intensity at 460 and 530 nm emission and 405 nm excitation by an Envision detector. Data is expressed as the ratio of 460nm/530nm emissions. Add 4 uL of Cell-titer Glo to each well using BioRAPTR and incubate the plates at room temperature for […]. For cell viability readout that measures cytotoxicity, 4 ul/well of CellTiter-Glo reagent was added into the assay plates using a Flying Reagent Dispenser. After 30 min incubation at room temperature, the luminescence intensity in the plates was measured using a ViewLux plate reader.
On to `O=C1OC2(c3cc(Br)c(O)c(Br)c3Oc3c2cc(Br)c(O)c3Br)c2c(Cl)c(Cl)c(Cl)c(Cl)c21`, for which the AC50 was 50.2 µM (active) and 23.6 µM (active).
`C/C=C(\C)C(=O)OCc1ccccc1`: the outcome was inactive.
On to `CCCCCCCCCCCCCOS(=O)(=O)O`, for which the AC50 was 70.8 µM (active).
`C=CCOC(=O)CCC1CCCCC1`: the compound was classed as inactive.
Consider `C[C@H]1C[C@@H]2[C@H]([C@@H](O)C[C@@]3(C)[C@H]2CC[C@]3(O)C(=O)CO)[C@@]2(C)C=CC(=O)C=C12`, for which the result was inactive.
Still for that read-out and setting: in the case of `CC(C)(C)NC(N)=O` it was “inactive”.
Regarding `O=c1[nH]nnc2ccccc12`, the compound was called inactive.
For `Clc1nc(C(Cl)(Cl)Cl)c(Cl)c(Cl)c1Cl`, the outcome was inactive.
As to `Cc1ccccc1C=O`, the compound was called inactive.
For `CCCCC(CC)COCCC#N` (stereo not given), the outcome was inactive.
With `O=Cc1ccc(F)cc1`, the result was inactive.
Consider `CC(C)c1ccc(C(C)C)cc1`, for which the call was inactive.
As to `Nc1cccc(S(=O)(=O)c2cccc(N)c2)c1`, the compound was called inactive.
Turning to `CCC(=O)OCCC(C)CCC=C(C)C` (stereo not given), the call was inactive.
Regarding `NCCCCCCN`, the compound was called inactive.
Same read-out and setting: in the case of `O=C(O)CCCCCCCC(=O)O` it was “inactive”; in that of `O=C(O)CCCCC1CCSS1` (stereo not given), “inactive”.
In the case of `COc1ccc(NC(=O)CC(C)=O)cc1`, the call was inactive.
Consider `O=C(Cl)c1cccc(C(=O)Cl)c1`, for which the result was inactive.
Regarding `CCCCCCCCCCCCSC`, the compound was called inactive.
`Cc1ncc([N+](=O)[O-])n1C`: the call was inactive.
As for `CCCCCCCCCCCCCC(=O)O`, the compound was called inactive.
For the compound `CCCCC/C=C/C=C/C=O`, the outcome was inactive and the AC50 was 75 µM (active).
As to `C[C@H]1C[C@H]2[C@@H]3CCC4=CC(=O)C=C[C@]4(C)[C@@]3(F)[C@@H](O)C[C@]2(C)[C@@]1(O)C(=O)COP(=O)(O)O`, the result was inactive.
The same measure, in the same setting: in the case of `CC(=O)OCCC(C)CC(C)(C)C` (stereo not given) it was “inactive”; in that of `CCCCCC(=O)OCCc1ccccc1`, “inactive”; in that of `O=C1C(c2[nH]c3ccc(S(=O)(=O)O)cc3c2O)=Nc2ccc(S(=O)(=O)O)cc21`, “inactive”.
Turning to `CCCc1c(OCCCOc2ccc(OCC(=O)O)cc2)ccc(C(C)=O)c1O`, the AC50 is 46.1 µM (active).
With `CC(C)=CCCC(C)=CCCC(C)=CCO`, the call was inactive.
Same read-out and setting: in the case of `CC(C=O)Cc1ccc(C(C)C)cc1` (stereo not given) it was “inactive”; in that of `O=C1O[C@@H]2[C@@H](O)[C@H](O)O[C@@H]2[C@H]1O`, “inactive”.
`CCCCCCCCC=O`: the outcome was inactive.
The same measure, in the same setting: under `CC(C)C(C)(C)C(C)(C)C(C)(C)S` stands “inactive”; under `C=CC[N+](C)(C)CC=C`, “inactive”; under `CC(C)(C#N)c1cc(Cn2cncn2)cc(C(C)(C)C#N)c1`, “inactive”.
In the case of `O=[N+]([O-])c1cc(C(F)(F)F)ccc1Cl`, the result was inactive.
Consider `O=C1c2ccccc2C(=O)N1SC1CCCCC1`, for which the outcome was inactive and the AC50 is 49.3 µM (active).
With `O=C(O)CCSCCC(=O)O`, the result was inactive.

The values above are taken from PubChem BioAssay (EPA / NIEHS).
